Data on 6 compounds can be found in PubChem BioAssay (Tox21).

Molecules are shown by their SMILES. Inconclusive results are not listed. Active and inactive are the calls of the source. Unless noted, the call rests on the fitted dose curve.

Assay [1] in a line: qHTS assay to identify small molecule agonists of the sonic hedgehog signaling (Shh) pathway (AID 1259368).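 Further: NIH/3T3-derived 3T3Gli1-Luc cells carrying a stable Gli1-driven firefly luciferase reporter; series mostly up to about 92 µM; nearly all actives have a fitted effect of over 15% in size.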 Put shortly:
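Hedgehog pathway agonism scored by increased firefly luciferase luminescence in 3T3Gli1-Luc cells treated 24 hr at 37 C; detection used a 30 min room-temperature reagent incubation.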

Assay [2] in a line: qHTS assay to identify small molecule antagonists of the sonic hedgehog signaling (Shh) pathway (AID 1259369). Further: nearly all actives have a fitted effect of over 45% in size. Put shortly: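 NIH/3T3 stable Gli1-Luc clone, 2,000 cells/well, 4hr settle; cpd + conditioned medium 24hr; Luc reagent 30min RT; luminescence.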
The target in assay [3] is Estrogen receptor beta (Homo sapiens) (UniProt Q92731). The experiment in a line: qHTS assay to identify small molecule agonists of the estrogen receptor beta (ER-beta) signaling pathway (AID 1259377; active means well fitted activation curve with a large enough effect in the signal ratio in the repeat runs, not every such curve was filed as active; the % refers to the signal ratio). Put shortly: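 HEK293T ER-beta-UAS-bla; 2% charcoal-stripped FBS; cells pre-incubated 6 hr, compound 16 hr, 37C/5% CO2; LiveBLAzer B/G FRET substrate 2 h RT; fluorescence intensity read.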

For assay [4] the target is unchanged. In words: qHTS assay to identify small molecule antagonists of the estrogen receptor beta (ER-beta) signaling pathway (AID 1259378; active means well fitted inhibition curve with a large enough effect in the signal ratio in the repeat runs, not every such curve was filed as active; the % refers to the signal ratio). Put shortly: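 Antagonist mode: compounds added to beta-lactamase reporter HEK293T ER-beta-UAS cells stimulated with E2 (1nM final), 16 hr at 37C. LiveBLAzer B/G FRET substrate, 2 hours room temperature, fluorescence read-out.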

The nature of assay [5]: qHTS assay to identify small molecule agonists of the androgen receptor (AR) signaling pathway in the presence of an antagonist - cell viability counter screen (AID 1259379; active means well fitted curve in the direction sought with a large enough effect in the repeat runs; an effect the other way counts as inactive or inconclusive;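 further: MDA-kb2 human breast cancer cells carrying an MMTV luciferase reporter; series mostly up to about 92 µM; nearly all actives have a fitted effect of over 25% in size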). Put shortly: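 MDA-kb2 viability measured by CellTiter-Fluor fluorescence in the same wells as the luciferase signal; nilutamide 3.0uM final; 15-point compound titration; 16 hr at 37C.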
A short description of assay [6]: qHTS assay to identify small molecule agonists of the estrogen receptor beta (ER-beta) signaling pathway - cell viability counter screen (AID 1259380; active means well fitted curve in the direction sought with a large enough effect in the repeat runs; an effect the other way counts as inactive or inconclusive; further: nearly all actives have a fitted effect of over 30% in size). Summed up: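 Measured: luminescence from CellTiter-Glo after 30 min at room temperature, added to wells already read for the LiveBLAzer FRET reporter (2 hr substrate); ER-beta-UAS-bla HEK293T cells had 16 hr compound treatment at 37C, 5% CO2.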

Assay [7] in a line: qHTS assay to identify small molecule antagonists of the estrogen receptor beta (ER-beta) signaling pathway - cell viability counter screen (AID 1259382; active means well fitted curve in the direction sought with a large enough effect in the repeat runs; an effect the other way counts as inactive or inconclusive;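 further: HEK293T cells carrying ER-beta-UAS-bla reporter stimulated with estradiol; series mostly up to about 92 µM; nearly all actives have a fitted effect of over 55% in size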). Put shortly:
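Readout: luminescence, CellTiter-Glo, same wells as bla assay. System: ER-beta-UAS-bla GripTite HEK293T, 2% charcoal-stripped FBS. Exposure: compounds plus 1nM 17-beta-estradiol, 16 hr, 37C.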

Assay [8] has as its target Estrogen receptor (Homo sapiens) (UniProt P03372). In words: qHTS assay to identify small molecule agonists of the estrogen receptor alpha (ER-alpha) signaling pathway in the presence of an antagonist (AID 1259383). Further: top concentration of the series differs between compounds; nearly all actives have a fitted effect of over 15% in size. Summed up: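 Quantitative HTS confirmation: compounds titrated at 15 concentrations onto estrogen-deprived VM7Luc4E2 cells carrying a four-ERE luciferase construct, with ICI-182,780 present at 10.0nM final. Signal is luminescence after 22hr exposure.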

The nature of assay [9]: qHTS assay to identify small molecule agonists or antagonists of the thyroid stimulating hormone receptor (TSHR) signaling pathway - wild type cell line counter screen (AID 1259384). Put shortly:
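Counter screen in untransfected Hek293: compounds (15-point titration, triplicate) plus phosphodiesterase inhibitor Ro20-1724 added after 18 h plating; 30 min RT. Intracellular cAMP via competitive d2/cryptate immunoassay, 1 h incubation.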

Assay [10] has as its target Thyrotropin receptor (Homo sapiens) (UniProt P16473). In words: qHTS assay to identify small molecule antagonists of the thyroid stimulating hormone receptor (TSHR) signaling pathway (AID 1259385). Further: nearly all actives have a fitted effect of over 20% in size. Further: potency means the concentration at half of the fitted maximal effect. Put shortly:
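Antagonist mode: compound-treated TSHR-expressing HEK293 cells were stimulated with 1.5 ng/mL TSH (final) in presence of Ro20-1724 for 30 min at RT. HTRF cAMP detection after 1 h; each compound tested at 15 concentrations, triplicate.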

The nature of assay [11]: qHTS assay to identify small molecule agonists of the estrogen receptor alpha (ER-alpha) signaling pathway in the presence of an antagonist - cell viability counter screen (AID 1259386; active means well fitted curve in the direction sought with a large enough effect in the repeat runs; an effect the other way counts as inactive or inconclusive;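 further: series mostly up to about 92 µM; cells exposed to compounds for 22 h at 37 °C before the viability read; nearly all actives have a fitted effect of over 30% in size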). Put shortly:
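The test measures whether compounds kill ER-alpha reporter cells (VM7Luc4E2) under antagonist co-treatment (ICI-182,780, 10.0nM). Fluorescence from CellTiter-Fluor is read after a 22hr exposure.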

For assay [12], the target named is Progesterone receptor (Homo sapiens) (UniProt P06401). In words: qHTS assay to identify small molecule agonists of the progesterone receptor (PR) signaling pathway (AID 1346784). Further: nearly all actives have a fitted effect of over 30% in size. Further: potency means the concentration at half of the fitted maximal effect. Summed up:
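Beta-lactamase reporter read-out: after 16 hr compound treatment at 37C and a further 2 hr at room temperature with LiveBLAzer B/G FRET substrate, fluorescence was measured in PR-UAS-bla HEK 293T cells grown in 2% charcoal-stripped serum.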

Assay [13] has the same target. In words: qHTS assay to identify small molecule antagonists of the progesterone receptor (PR) signaling pathway (AID 1346795; active means well fitted inhibition curve with a large enough effect in the signal ratio in the repeat runs, not every such curve was filed as active; the % refers to the signal ratio). Summed up: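 Read-out is fluorescence from the LiveBLAzer B/G FRET substrate, cleaved by a UAS-controlled beta-lactamase in PR-UAS-bla HEK293T cells after 16 hr exposure to compound plus 1 nM promegestone (final), followed by 2 hr at room temperature.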

A short description of assay [14]: qHTS assay to identify small molecule antagonists of the progesterone receptor (PR) signaling pathway - cell viability counter screen (AID 1346798; active means well fitted curve in the direction sought with a large enough effect in the repeat runs; an effect the other way counts as inactive or inconclusive; further: series mostly up to about 92 µM; nearly all actives have a fitted effect of over 50% in size). Summed up: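 HEK293T PR-UAS-bla, 2% charcoal-stripped FBS; 4 hr pre-plate; cpd + R5020, 16 h 37C; LiveBLAzer read first; then CellTiter-Glo 30 min RT, luminescence.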
Assay [15] in a line: qHTS assay to identify small molecule agonists of the progesterone receptor (PR) signaling pathway - cell viability counter screen (AID 1346799). Further: nearly all actives have a fitted effect of over 45% in size. Summed up:
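Luminescence from CellTiter-Glo, added after the beta-lactamase FRET read in the same wells, gave cytotoxicity in PR-UAS-bla HEK293T cells treated with compounds for 16 hr at 37C.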

Assay [16] is described as follows: qHTS assay to identify small molecule agonists of the TGF-beta/Smad signaling pathway - cell viability counter screen (AID 1346829; active means well fitted curve in the direction sought with a large enough effect in the repeat runs; an effect the other way counts as inactive or inconclusive; further: top concentration of the series differs between compounds; nearly all actives have a fitted effect of over 45% in size). Put shortly:
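Here the cytotoxicity of library compounds is measured in SBE-bla HEK 293T cells treated for 5 hr, using CellTiter-Glo added to wells already read for the beta-lactamase reporter.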

Assay [17] is described as follows: qHTS assay to identify small molecule agonists of the TGF-beta/Smad signaling pathway (AID 1346859; active means well fitted activation curve with a large enough effect in the signal ratio in the repeat runs, not every such curve was filed as active; the % refers to the signal ratio; further: series mostly up to about 77 µM). Put shortly:
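SBE-bla HEK 293T, 4,000 cells/well, plated o/n; cpd in DMSO, 5 hr, 37 C/5% CO2; B/G FRET substrate 2 hr RT; ex 405, em 460/530 nm.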

In assay [18] the target is Thyrotropin-releasing hormone receptor (Homo sapiens) (UniProt P34981). The experiment in a line: qHTS assay to identify small molecule antagonists of the thyrotropin-releasing hormone receptor (TRHR) signaling pathway (AID 1346877; active means well fitted inhibition curve with a large enough effect in the repeat runs, not every such curve was filed as active; further: series mostly up to about 51 µM). Summed up:
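Overnight-plated (18 h, 37 °C) HEK293 cells expressing TRHR were dye-loaded 2 h, treated with compound, then stimulated with TRH at 1 nM final. Fluorescence intensity was captured every second for 3 min.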

Assay [19] addresses Androgen receptor (Homo sapiens) (UniProt P10275). In words: qHTS assay to identify small molecule agonists of the androgen receptor (AR) signaling pathway in the presence of an antagonist (AID 1259381). Further: nearly all actives have a fitted effect of over 15% in size. Put shortly:
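Luminescent ONE-Glo read, 30min at room temperature, follows 16hr compound exposure (15 concentrations) of MDA-kb2 cells at 37C, 0% CO2, with nilutamide added at 3.0uM final.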

Assay [20] can be described thus: qHTS assay to identify small molecule antagonists of the TGF-beta/Smad signaling pathway - cell viability counter screen (AID 1346824; active means well fitted curve in the direction sought with a large enough effect in the repeat runs; an effect the other way counts as inactive or inconclusive; further: nearly all actives have a fitted effect of over 50% in size). Summed up: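 Cytotoxicity counter-screen run in the same wells as the beta-lactamase Smad reporter read: CellTiter-Glo luminescence after 30 min at room temperature. HEK 293T SBE-bla cells had 5 hr compound exposure at 37 C with TGF-beta1 (0.25 ng/mL stock).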

Chain of Thyrotropin receptor (Homo sapiens) (P16473 whole entry, looked up): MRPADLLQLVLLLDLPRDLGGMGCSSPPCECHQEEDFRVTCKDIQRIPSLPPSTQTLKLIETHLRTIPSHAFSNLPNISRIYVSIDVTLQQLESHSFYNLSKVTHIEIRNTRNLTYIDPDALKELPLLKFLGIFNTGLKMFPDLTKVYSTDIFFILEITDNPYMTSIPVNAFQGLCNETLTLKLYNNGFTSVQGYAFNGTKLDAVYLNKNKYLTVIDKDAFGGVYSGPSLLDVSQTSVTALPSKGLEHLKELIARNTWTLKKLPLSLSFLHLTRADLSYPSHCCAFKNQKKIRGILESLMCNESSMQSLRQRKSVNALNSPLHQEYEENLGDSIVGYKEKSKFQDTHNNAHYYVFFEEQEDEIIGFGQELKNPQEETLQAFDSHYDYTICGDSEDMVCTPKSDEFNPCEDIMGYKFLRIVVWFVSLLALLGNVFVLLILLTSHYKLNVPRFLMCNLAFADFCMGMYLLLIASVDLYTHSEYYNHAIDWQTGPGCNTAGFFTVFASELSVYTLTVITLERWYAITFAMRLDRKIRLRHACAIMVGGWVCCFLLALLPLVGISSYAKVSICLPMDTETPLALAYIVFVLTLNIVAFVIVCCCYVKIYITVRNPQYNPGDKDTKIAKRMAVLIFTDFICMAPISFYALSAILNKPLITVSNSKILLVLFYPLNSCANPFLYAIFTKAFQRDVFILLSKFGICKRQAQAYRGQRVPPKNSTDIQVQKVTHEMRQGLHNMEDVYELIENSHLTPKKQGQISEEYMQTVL
Chain of Estrogen receptor beta (Homo sapiens) (Q92731 whole entry, looked up): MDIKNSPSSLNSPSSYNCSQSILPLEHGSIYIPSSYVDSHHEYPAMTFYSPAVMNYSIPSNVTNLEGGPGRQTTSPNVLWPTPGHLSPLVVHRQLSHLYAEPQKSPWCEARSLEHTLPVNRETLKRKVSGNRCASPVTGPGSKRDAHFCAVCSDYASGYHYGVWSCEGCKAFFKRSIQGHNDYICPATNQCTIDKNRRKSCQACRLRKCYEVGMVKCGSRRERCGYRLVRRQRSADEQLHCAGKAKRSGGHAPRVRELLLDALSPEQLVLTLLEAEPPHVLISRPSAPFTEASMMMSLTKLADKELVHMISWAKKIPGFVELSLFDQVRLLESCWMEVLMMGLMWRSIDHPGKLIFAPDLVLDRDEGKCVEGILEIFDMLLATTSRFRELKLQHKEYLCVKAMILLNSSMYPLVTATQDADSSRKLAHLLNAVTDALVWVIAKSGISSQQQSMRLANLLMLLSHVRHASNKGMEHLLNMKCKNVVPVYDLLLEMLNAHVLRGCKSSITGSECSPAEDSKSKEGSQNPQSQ
Chain of Thyrotropin-releasing hormone receptor (Homo sapiens) (P34981 whole entry, looked up): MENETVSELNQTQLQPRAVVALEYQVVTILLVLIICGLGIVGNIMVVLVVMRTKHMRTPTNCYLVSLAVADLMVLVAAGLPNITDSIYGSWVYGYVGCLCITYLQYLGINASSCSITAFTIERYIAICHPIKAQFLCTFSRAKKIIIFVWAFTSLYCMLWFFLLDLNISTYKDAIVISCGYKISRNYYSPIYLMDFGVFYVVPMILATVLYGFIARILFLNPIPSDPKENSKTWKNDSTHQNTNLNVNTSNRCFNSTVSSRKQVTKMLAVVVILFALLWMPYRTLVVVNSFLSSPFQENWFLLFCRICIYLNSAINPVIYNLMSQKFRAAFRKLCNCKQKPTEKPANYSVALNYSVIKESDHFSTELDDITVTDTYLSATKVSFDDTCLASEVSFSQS
Chain of Progesterone receptor (Homo sapiens) (P06401 whole entry, looked up): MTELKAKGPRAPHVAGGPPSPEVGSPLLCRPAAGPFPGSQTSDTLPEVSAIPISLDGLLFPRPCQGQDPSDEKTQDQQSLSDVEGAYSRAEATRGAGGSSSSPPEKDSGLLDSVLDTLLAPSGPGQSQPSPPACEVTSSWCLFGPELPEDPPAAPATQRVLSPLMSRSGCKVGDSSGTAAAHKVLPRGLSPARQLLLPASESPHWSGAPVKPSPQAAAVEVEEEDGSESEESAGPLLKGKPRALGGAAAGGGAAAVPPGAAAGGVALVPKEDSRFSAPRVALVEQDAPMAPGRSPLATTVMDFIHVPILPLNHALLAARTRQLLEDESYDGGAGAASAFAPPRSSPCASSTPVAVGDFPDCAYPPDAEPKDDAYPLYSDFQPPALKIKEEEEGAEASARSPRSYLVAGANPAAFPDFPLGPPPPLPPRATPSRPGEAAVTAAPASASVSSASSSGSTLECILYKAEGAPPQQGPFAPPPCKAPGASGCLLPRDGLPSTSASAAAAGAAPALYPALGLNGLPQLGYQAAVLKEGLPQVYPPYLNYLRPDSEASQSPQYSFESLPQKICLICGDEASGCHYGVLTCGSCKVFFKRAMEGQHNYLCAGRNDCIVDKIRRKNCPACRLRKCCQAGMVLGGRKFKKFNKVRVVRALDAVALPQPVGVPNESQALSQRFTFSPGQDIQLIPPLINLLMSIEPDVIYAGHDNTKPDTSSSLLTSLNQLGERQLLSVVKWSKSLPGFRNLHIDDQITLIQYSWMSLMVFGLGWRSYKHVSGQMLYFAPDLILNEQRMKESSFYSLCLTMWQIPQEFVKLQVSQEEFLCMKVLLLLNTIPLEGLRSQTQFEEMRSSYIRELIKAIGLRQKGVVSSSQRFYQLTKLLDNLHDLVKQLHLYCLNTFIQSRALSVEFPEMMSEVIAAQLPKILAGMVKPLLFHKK
Chain of Estrogen receptor (Homo sapiens) (P03372 whole entry, looked up): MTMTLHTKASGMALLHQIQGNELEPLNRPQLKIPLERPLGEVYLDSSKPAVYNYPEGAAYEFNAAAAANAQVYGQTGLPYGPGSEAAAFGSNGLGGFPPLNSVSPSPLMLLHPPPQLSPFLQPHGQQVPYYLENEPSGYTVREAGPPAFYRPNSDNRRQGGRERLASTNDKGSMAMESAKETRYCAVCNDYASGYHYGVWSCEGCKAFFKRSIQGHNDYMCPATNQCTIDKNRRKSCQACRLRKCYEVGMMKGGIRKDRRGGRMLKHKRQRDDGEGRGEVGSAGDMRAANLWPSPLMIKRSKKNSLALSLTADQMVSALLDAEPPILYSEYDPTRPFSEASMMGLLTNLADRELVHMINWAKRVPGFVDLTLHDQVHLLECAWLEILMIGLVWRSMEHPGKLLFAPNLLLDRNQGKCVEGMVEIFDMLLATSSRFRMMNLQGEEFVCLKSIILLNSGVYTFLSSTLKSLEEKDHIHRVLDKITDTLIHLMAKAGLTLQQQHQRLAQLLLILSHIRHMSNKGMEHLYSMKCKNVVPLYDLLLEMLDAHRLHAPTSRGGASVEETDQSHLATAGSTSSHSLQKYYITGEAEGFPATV
Chain of Androgen receptor (Homo sapiens) (P10275 whole entry, looked up): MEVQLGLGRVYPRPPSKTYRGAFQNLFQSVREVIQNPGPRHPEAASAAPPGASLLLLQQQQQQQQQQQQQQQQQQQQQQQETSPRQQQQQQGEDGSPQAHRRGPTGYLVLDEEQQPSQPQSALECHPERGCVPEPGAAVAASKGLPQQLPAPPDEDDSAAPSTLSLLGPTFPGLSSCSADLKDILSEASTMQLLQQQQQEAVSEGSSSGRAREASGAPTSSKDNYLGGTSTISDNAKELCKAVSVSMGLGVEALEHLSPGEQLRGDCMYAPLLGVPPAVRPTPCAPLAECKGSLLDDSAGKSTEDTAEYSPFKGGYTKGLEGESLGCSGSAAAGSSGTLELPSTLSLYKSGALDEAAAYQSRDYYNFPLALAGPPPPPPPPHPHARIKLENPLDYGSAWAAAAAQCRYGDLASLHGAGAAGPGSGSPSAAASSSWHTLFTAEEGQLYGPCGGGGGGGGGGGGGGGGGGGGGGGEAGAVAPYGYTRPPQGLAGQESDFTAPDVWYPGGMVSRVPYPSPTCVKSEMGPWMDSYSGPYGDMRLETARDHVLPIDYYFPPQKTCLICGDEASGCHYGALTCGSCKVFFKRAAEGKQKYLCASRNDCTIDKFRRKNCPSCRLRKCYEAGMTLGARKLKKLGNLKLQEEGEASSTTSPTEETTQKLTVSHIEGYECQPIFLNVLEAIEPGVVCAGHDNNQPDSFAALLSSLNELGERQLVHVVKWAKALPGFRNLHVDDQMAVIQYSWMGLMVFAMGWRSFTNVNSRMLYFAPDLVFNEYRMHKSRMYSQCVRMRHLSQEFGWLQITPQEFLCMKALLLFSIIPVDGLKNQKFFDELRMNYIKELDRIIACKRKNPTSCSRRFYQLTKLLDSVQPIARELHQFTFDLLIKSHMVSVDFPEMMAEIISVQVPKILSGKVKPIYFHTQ

Take `CN1Cc2cc(C(=O)N3CCC(C4CCNCC4)CC3)ccc2N[C@@H](CC(=O)O)C1=O`: the Potency result in assay [1], in [2], in assay [3], in [4], in assay [5] and in [6] was “inactive” each time. In addition, the Potency entry in [7], in [8], in [10], in [11], in [12] and in assay [13] was “inactive” each time. In addition, the Potency result in assay [14] and in assay [15] was “inactive” each time. Besides, the compound was called inactive in assay [9], in [16], in assay [17] and in [18].
As to `CCCOC(=O)c1ccc(C(=O)OCCC)nc1`, the Potency result in assay [1], in assay [2], in assay [3], in assay [4], in [5] and in assay [6] was “inactive” each time. The Potency result in assay [19], in [7], in assay [8], in [10], in assay [11] and in [14] was “inactive” in each case. Besides, the Potency result in [15] is “inactive”. In addition, the call in [9], in assay [20], in assay [16] and in assay [18] was inactive.
`CCCCCCCCCCCCCCC[C@H](O)[C@@H](N)CO`: the Potency result in assay [1], in [2], in assay [3], in assay [4], in assay [5] and in assay [6] was “inactive” in each case. Besides, the Potency entry in assay [19], in [7], in [8], in assay [11], in assay [12] and in assay [15] was “inactive” throughout. Also, the outcome in [9], in assay [20], in assay [16], in [17] and in [18] was inactive. For the same compound, the Potency in assay [10] was 26.6 µM (active).
Take `CC1=C(C=O)C(C)(C)CCC1`: the Potency entry in assay [1], in assay [2], in [3], in assay [4], in [5] and in assay [6] was “inactive” throughout. The Potency entry in assay [7], in assay [8], in assay [10], in assay [11], in assay [12] and in [13] was “inactive” throughout. Also, the Potency result in assay [14] and in [15] was “inactive” throughout. For the same compound, the compound was classed as inactive in assay [9], in assay [20], in assay [16], in assay [17] and in [18].
Take `O=C(O)c1snc(Cl)c1Cl`: the Potency entry in [1], in assay [2], in assay [3], in assay [4], in [5] and in assay [6] was “inactive” in each case. Also, the Potency entry in assay [7], in assay [10], in assay [11], in assay [12], in assay [13] and in assay [14] was “inactive” in each case. The Potency entry in assay [15] is “inactive”. The compound was called inactive in assay [9], in assay [20], in assay [16], in [17] and in [18].
Take `CC(=O)OCC(=O)[C@@]12OC(C)(C)O[C@@H]1C[C@H]1[C@@H]3C[C@H](F)C4=CC(=O)C=C[C@]4(C)[C@@]3(F)[C@@H](O)C[C@@]12C`: the Potency entry in assay [1], in [2], in assay [3], in assay [4], in assay [5] and in [6] was “inactive” throughout. For the same compound, the Potency entry in [7], in assay [8], in [11], in assay [13] and in assay [14] was “inactive” throughout. For the same compound, the result in assay [9], in [20], in assay [16] and in assay [17] was inactive. The Potency in assay [12] is 0.0033 µM (active).
